From article PMC5540273 (PLoS ONE, 2017)

Assays:
Conditions in all cases: concentration: 1 μM, replicates: in singlicate; n = 1
[1] = tested on: T1, ASK2
T1 construct: gene MAP3K6

[2] = tested on: AURKA
[3] = tested on: AURKB
[4] = tested on: AURKC
[5] = tested on: AXL
[6] = tested on: T2, BIKE
T2 construct: gene BMP2K

[7] = tested on: BLK
[8] = tested on: BMPR1A
[9] = tested on: BMPR1B
[10] = tested on: BMPR2
[11] = tested on: BMX
[12] = tested on: BRAF
[13] = tested on: T3, BRK
T3 construct: gene PTK6

[14] = tested on: BRSK1
[15] = tested on: BRSK2
[16] = tested on: BTK
[17] = tested on: BUB1
[18] = tested on: CAMK1B
[19] = tested on: CAMK1D
[20] = tested on: CAMK1G
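Note: KINOMEscan kinase panel screen.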

SMILES	%Inh [1] [%]	%Inh [2] [%]	%Inh [3] [%]	%Inh [4] [%]	%Inh [5] [%]	%Inh [6] [%]	%Inh [7] [%]	%Inh [8] [%]	%Inh [9] [%]	%Inh [10] [%]	%Inh [11] [%]	%Inh [12] [%]	%Inh [13] [%]	%Inh [14] [%]	%Inh [15] [%]	%Inh [16] [%]	%Inh [17] [%]	%Inh [18] [%]	%Inh [19] [%]	%Inh [20] [%]
CCS(=O)(=O)c1ccc(OC)c(Nc2nccc(-c3c(-c4cccc(NC(=O)c5c(F)cccc5F)c4)nn4ncccc34)n2)c1 [GSK326180]	9	15	25	60	9	40	36	0	0	4	0	90	93.5	0	0	15	28	33	12	7
O=C(Nc1n[nH]c2cc(-c3ccoc3)ccc12)C1CC1 [SB-738481]	5	23	20	19	37	35	0	11	21	60	16	0	0	11	0	0	0	0	0	0
FC(F)(F)c1ccc(/C=C/c2cncnc2Nc2ccc3[nH]c(Cc4ccccc4)nc3c2)cc1 [GW709199]	0	0	5	0	0	0	3	4	0	0	0	0	11	3	8	19	0	0	5	0
C[C@@H](Oc1cc(-n2cnc3cc(-c4ccnc(NCCS(C)(=O)=O)c4)ccc32)sc1C(N)=O)c1ccccc1Cl [GSK907232]	7	0	27	65	91	97.7	30	21	0	0	23	0	20	55	78	0	31	31	15	13
Cc1ccc(C(=O)Nc2ccc(Nc3ccnc4cc(-c5nccs5)ccc34)cc2O)cc1.Cl [GW494702]	0	100	91.3	61	9	9	97	0	0	12	18	1	38	0	0	100	35	8	0	15
Nc1ncnc2c1nc(-c1ccccc1)n2-c1ccccc1 [SKF-97293]	29	24	47	0	14	4	0	8	17	46	15	6	1	15	27	0	46	6	8	0
COc1ccc(CNC(=O)NC2CCN(c3ccnc(Nc4ccc(F)cc4)n3)CC2)cc1 [GSK1379788]	0	34	26	5	0	0	3	0	0	5	3	0	0	0	0	0	56	7	15	0
CC(C)(C)c1ccc2nccc(Nc3cccc(O)c3)c2c1 [GW856795]	0	0	33	0	70	0	59	0	44	38	0	41	51	0	11	43	24	68	13	0
CCCCc1nn2ncccc2c1-c1ccnc(Nc2ccc(N3CCN(C)CC3)cc2)n1 [GW684941]	16	96.7	80	82	69	69	81	0	91	0	53	86	69	3	0	57	93.3	25	0	0
